Test results from ChEMBL document CHEMBL3988442, “University of Dundee, Small-Polar-MMV Screening Library” (2021).
The campaign covered roughly 48,000 compounds. About 13,000 (27%) showed an effect of 50% or more. The list shows a part of the results.

Each molecule was assayed on Wolbachia pipientis (assay: Anti-Wolbachia Cell-Based Screen). Conditions: 5 µM.
Format: functional
Parameters: scale not given: in the data most compounds retested in dose-response had high values

SMILES	Percent Effect [%]
Cc1cc(C)c2nc(CNC3CCNC3=O)cc(O)c2c1 (stereo not given)	-8.98
CO[C@H]1CN(Cc2ccccc2F)C[C@@]12CCCO2	78.59
Cc1nc(CC(=O)NCCNc2nccc(C(F)(F)F)n2)cs1	-6.146
O=C1C(NCc2nnc3n2CCCC3)CCN1CC(F)(F)F (stereo not given)	-0.8085
Cc1ccsc1-c1nccn1CCN(C)S(C)(=O)=O	-5.374
CCc1nccn1C1CCCN(C(=O)c2cnc3onc(C)c3c2)C1 (stereo not given)	-19.2
O=C(NCCN1CCCC(CO)C1)c1ccc2scnc2c1 (stereo not given)	-0.5362
Cc1ccnc2c1NC(=O)CN2C(=O)CCC(F)(F)F	-8.698
c1ccc(-c2nc(CN3CCOC(Cn4cccn4)C3)no2)cc1 (stereo not given)	-5.165
CN(C)C1CCCN(C(=O)c2ccc3sc4c(c3c2)CCNC4=O)CC1 (stereo not given)	-3.9
Cc1ccc(C(=O)NC2CCCN(C)C2)c(=O)[nH]1 (stereo not given)	91.25
Cc1ccc(C)c(-c2csc(N)c2C#N)c1	-0.8217
Cc1cc2[nH]c(CN3CCOC(Cc4ccccc4)C3)cc(=O)n2n1 (stereo not given)	-6.493
CCCc1cc(=O)[nH]c2nnc(SCC(N)=O)n12	23.5
Cn1ccnc1NC[C@@H]1CCC[C@@H]2CN(Cc3nccs3)C[C@@H]21.O=C(O)C(F)(F)F	-0.855
CCc1nc(CN2CCCC(NCc3ncc(C(C)(C)C)o3)C2)no1 (stereo not given)	9.361
O=C1NCCCc2[nH]c(-c3nc(C4CCCCC4)no3)nc21	4.619
O=C(C1CCCO1)N1CCC2(CC1)COCCN(Cc1ccncc1)C2.O=C(O)C(F)(F)F.O=C(O)C(F)(F)F (stereo not given)	-9.895
CCN(CC(=O)NCc1nc(C2CC2)no1)Cc1ccc(Cl)cc1	3.966
CCN1CCC(CC(=O)NCc2cc(C)nn2C)CC1	-11.94
NC(=O)c1ccc(S(=O)(=O)NCCc2ccccn2)cc1	-9.373
CC(C)(C)c1noc(CN2CCCN(Cc3cccs3)CC2)n1	1.032

SMILES	Percent Effect [%]
Cc1cccc(-c2noc(CN3CCC(c4ccn[nH]4)CC3)n2)c1	-15.7
c1ccc(CSc2nnc(C3CC3)s2)nc1	-7.286
CC1(C)CN(C(=O)NCCc2ccn(-c3ccccc3)n2)CCO1	-7.348
COCC(=O)Nc1ccc(-c2noc([C@@H]3CCCN3C(C)C)n2)cn1	57.87
CCOC(=O)N1CCC(NCC2CCN(c3cnn(C)c(=O)c3)C2)CC1 (stereo not given)	-6.682
CCN(CC1CCOC1)C(=O)c1ccccc1S(C)(=O)=O (stereo not given)	84.82
COc1ccc(C(C)N2CCC(NS(C)(=O)=O)CC2)cc1Cl (stereo not given)	-1.711
COCc1noc(-c2ccc(N3CCCCC3CO)nc2)n1 (stereo not given)	-1.816
O=C(C1CCCN(c2nc3ccccc3cc2CO)C1)N1CCCC1 (stereo not given)	10.01
CCc1nnc(CN2CCC3(CCC(=O)N(C4CCCC4)C3)CC2)o1	8.44
O=C(NCCc1ccccc1)C1CCN(C(=O)Cn2cncn2)C1 (stereo not given)	175.5
Cc1csc(CCNC(=O)C2CCN(CC(N)=O)CC2)n1	-1.435
Cc1nc(C)n(CC2CCCN(Cc3ccc4c(c3)OCCO4)C2)n1 (stereo not given)	92.75
COC(=O)CCCn1ccnc1-c1ccccc1	2.023
O=C(c1ccc(-n2ccnc2)cc1)N1CCCC1	15.67
CN(C)CCN1C[C@@H]2CN(C(=O)c3ccsc3)C[C@@H]2C1=O.O=C(O)C(F)(F)F	-6.945
COC(=O)c1ccc(N2CCN(CCC#N)C(C)C2)cc1 (stereo not given)	9.254
Cc1cc(CN2CCC(C(=O)O)(n3ccc(-c4ccco4)n3)CC2)on1	185.7
CC(NC(=O)NCC1(c2ccc(F)cc2)CCCC1)c1nncn1C (stereo not given)	121.9
COCC(=O)N1CCN(C(C)=O)C[C@@H]1C(=O)OC	18.89
CCN(Cc1ccco1)C(=O)C1=NN(c2ccccc2)C(=O)CN1	5.452
O=C1CNc2ncnc(Nc3cnn(Cc4ccccc4)c3)c2N1	115.8

SMILES	Percent Effect [%]
CCn1cc(S(=O)(=O)N2CCCCCC2c2cc(C)no2)cn1 (stereo not given)	176.5
CC(C)(C)OC(=O)N1CC(=O)N(CCc2ccccc2)CC(O)C1 (stereo not given)	114.6
CN1CSC[C@H]1C(=O)N1CCN(Cc2cccc(F)c2)CC1	-1.728
CC1CCN(C(=O)c2cccc3ncccc23)CC1	-1.834
CC(NC(=O)C1CCCC1)c1nncn1C(C)C (stereo not given)	0
CC(C)c1cc(CN(C)C(=O)C(C)N2CCc3ccccc3C2)no1 (stereo not given)	103.9
Cc1cncnc1C1CCN(CC2CC2)CC1	99.03
CC(C)CC(CNC(=O)NCc1cc[nH]n1)N1CCOCC1 (stereo not given)	6.619
CCN(CC)S(=O)(=O)c1cc(NC(=O)CCc2cscn2)ccc1C	-4.761
CCc1nnsc1C(=O)N1CCN(CC(O)C(C)(C)C)CC1 (stereo not given)	3.041
CC(=O)N[C@@H]1Cc2ccccc2[C@H]1Nc1cc(C2CC2)ncn1	-3.919
Clc1ccccc1OC1CCN(CC2CCOC2)CC1 (stereo not given)	-1.584
COc1cccc(CCC2CCCN(C(=O)c3ccc(OC)o3)C2)c1 (stereo not given)	-11.16
CC(Cn1cccn1)NC(=O)NCCCN1CCc2ccccc2C1 (stereo not given)	-5.201
CCSc1cc(C(=O)N(C(C)C)C2CC2)ccn1	-12.03
CS(=O)(=O)c1nccn1Cc1ccc(C(N)=O)cc1	-9.833
N#Cc1ccc(C(=O)N2CC(c3nc(-c4ncccn4)no3)C2)cc1	10.08
CC(C)n1cc(CN2CCCN(C(=O)C3CCOC3)CC2)cn1 (stereo not given)	103.2
Cc1ccc(NC2CCN(C(=O)c3ccc(Cl)o3)CC2)nn1	-2.526
Cc1noc(C(C)N2CCN(CC(=O)N3CCCC3)CC2)n1 (stereo not given)	104.8
CCN(CC)C(=O)c1ccc(Cl)c(NC(=O)c2cnc(C)cn2)c1	101.4
CCC1CCC(N(Cc2cc(=O)n(C)c(=O)n2C)C2CC2)CC1 (stereo not given)	-6.586

SMILES	Percent Effect [%]
CCSCCNc1nc2c(s1)c(C)nn2C	7.108
CCc1cnc(CN(C(C)=O)C2CCN(CC(=O)N3CCCC3)C2)o1 (stereo not given)	113.8
Cc1ccc(-n2ccnc2)c(C(=O)NCCCN(C)C)c1	-3.641
Cc1cnn(CC2CCCN2C(=O)CCc2ccncc2)c1 (stereo not given)	138.1
Cc1cc(N(C)CCn2ccnc2C)n2nccc2n1	3.132
CCOC[C@@]12CCC[C@@H]1CN(C(=O)COc1ccccc1OC)C2	101.3
O=C(C1CC1)N1Cc2[nH]nc(COCc3cccnc3)c2C1.O=C(O)C(F)(F)F.O=C(O)C(F)(F)F	96.05
Cc1cc(C)n(CC2CN(Cc3nc(C)c(C)o3)CCO2)n1 (stereo not given)	127.2
CC(=O)N1CCN(C(=O)CCOc2ccc(C(C)C)cc2)CC1	-11.35
Cc1[nH]ccc1C(=O)N1CCOCC12CCCC2	102.2
Cc1nccn1CCC1CCN(c2ncccn2)CC1	-9.43
CCCC(C)CS(=O)(=O)NCc1cccnc1OC (stereo not given)	6.664
CCCNC(=O)CCC(=O)N1CCC(c2n[nH]c(C3CC3)n2)CC1	-17.72
O=C(O)C(F)(F)F.O=C1CC[C@]2(CC[C@@H](NC3CCOCC3)CC2)N1Cc1ccccc1	-21.38
Cc1ccc(C)c(SCC(=O)Nc2cccc(C(=O)N(C)C)n2)c1	-1.523
CCn1c(Cn2cncn2)nnc1C1CCN(C(=O)CCSC)CC1	0.8054
Cc1cccc(OCCCNC(=O)Cn2ccc(C)cc2=O)c1	90.13
CCc1ccc(CN2CCCC(c3nn(C)c(=O)n3CC)C2)nc1 (stereo not given)	20.88
COCCN(C)C[C@@H]1CN(C(=O)c2ccc(SC)cc2)C[C@@H]1CO	113.3
O=C(CCN1CCN(c2ccc3nncn3n2)CC1)N1CCCCC1	90.26
Cc1c(NCc2cccnc2)cccc1C(=O)N1CCC(N(C)C)C1 (stereo not given)	115.4
CCN1C[C@@H]2CN(C(=O)c3cccn3C)C[C@@H]2C1=O	-32.3

SMILES	Percent Effect [%]
CC(C)N1CC(C(=O)NCc2ccnc(-n3cccn3)c2)CC1=O (stereo not given)	-4.025
CNc1nc(N2CCN(C3CCCCC3)C(CCO)C2)nc2c1CCC2 (stereo not given)	13.4
CC[C@H](C)[C@H](N)C(=O)Nc1nc(-c2cnc(N(C)C)nc2)cs1	89.2
Cn1nnc2cc(C(=O)N3CCCC3Cc3ccccc3)ccc21 (stereo not given)	-4.659
Cc1cn2nc(N3CCCC3Cn3cncn3)sc2n1 (stereo not given)	1.731
CN(C)C(=O)CN1CCC2(C1)CN(CC1CCOCC1)C2	-9.984
O=C(c1ccccc1N1CCOCC1)N1CCCC(n2cccn2)C1 (stereo not given)	-2.451
Cc1cc(CCC(=O)NCc2ncc[nH]2)ccc1Br	105.6
CN(C)S(=O)(=O)NCC1(c2ccccc2Br)CC1	-6.253
Nc1cc(-c2c[nH]nc2C2CCCN2S(=O)(=O)c2ccccc2)ccn1 (stereo not given)	96.1
Cc1cc2n(n1)CC(CNC1CCN(CCc3ccccc3)CC1)CN2 (stereo not given)	3.275
CNC(=O)c1cccc(CCNc2ccc(C#N)cn2)c1	-20.96
COCC1CC2(CCN(Cc3nccn3C)CC2)CN1c1ncccn1.O=C(O)C(F)(F)F (stereo not given)	-8.738
COc1ccc(CN2CCCC3(CC2)CNC(=O)O3)cc1OC (stereo not given)	1.159
Cc1occc1CNC(=O)N(CCCO)C1CCc2ccccc21 (stereo not given)	-0.08809
OCCc1cc(CC2(NCc3ccncc3)COC2)no1	9.116
COc1cccc(OC2CN(C(=O)c3cc(CC(C)C)nn3C)C2)c1	-45.28
Cc1cc(C)cc(CCC(=O)N2CCN(c3cc(C)nc(N)n3)CC2)c1	-5.077
CC(C)CC(=O)NS(=O)(=O)c1ccc(C#N)cc1C(F)(F)F	112.6
Cc1nnc(N2C[C@@H](OCCCn3cccn3)[C@H]3OCCC[C@H]32)s1.O=C(O)C(F)(F)F.O=C(O)C(F)(F)F	12.15
Cc1cccc(CN2CCN(C(=O)c3cnc(C)[nH]c3=O)CC2)c1	-2.506
CC(C)Cc1noc(CN(C)C2CCCC2)n1	-3.332
